Compounds without any hit were thinned out: in the full panel of roughly 83,000, 20% have a hit.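 48-hour exposure, single concentration, 96-well plates; percent growth endpoint where 0 means no net growth. Active: below 10.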 Values without a mark were called inactive. Activity calls are given as the source filed them.
System: HL-60(TB) leukemia
Experiment: NCI-60 one-dose screen, 48 h (100 = growth as untreated, 0 = no growth, -100 = all killed)
Details: 10 µM unless noted

| SMILES | growth |
| --- | --- |
| Cc1cc(Nc2cc(N3CCN(C)CC3)nc(/C=C/c3ccccc3)n2)n[nH]1 | -29.7% (active) |
| O=C1/C(=C\c2ccc(Cl)cc2)CN(C(=S)Nc2ccccc2)C/C1=C\c1ccc(Cl)cc1 | -15.4% (active) |
| COc1cc(Cn2ncc3ccc(NC(=O)c4cc5ccccc5oc4=N)cc32)cc(OC)c1OC | 64.8% |
| Cc1nc(Nc2ccc(NC(=S)Nc3ccccc3)cc2)nc2nc(SCc3ccccc3)[nH]c(=O)c12 | 76% |
| COc1nc2ccc(C)cc2cc1-c1nc2c(cnn2-c2ccccc2)c(=O)[nH]1 | 50.1% |
| CCN(CC)CC(O)COc1c(Br)c(Br)c(Br)c2c1OC(C)(C)C2 (centres undefined) | 14% |
| COc1cnc2c(c1)C(=O)c1c-2n(CCCNC(C)C)c(=O)c2cc([N+](=O)[O-])ccc12 | -65% (active) |
| ClC1=C(Cl)C(Cl)=C(Cl)C1=Cc1ccccc1 | -8.87% (active) |
| Cc1ccc(S(=O)(=O)Oc2cc(OS(=O)(=O)c3ccc(C)cc3)cc(OS(=O)(=O)c3ccc(C)cc3)c2)cc1 | 107% |
| COc1ccc2nc(Cl)c(/C=C3\CC(c4ccccc4)=NN(c4ccccc4)C3=O)cc2c1 | 99% |
| COc1cc(OC)c2sc(-c3ccc(-n4cncc4-c4cc(OC)c(OC)c(OC)c4)cc3)nc2c1 | 30.3% |
| Cc1ccc(F)cc1NC(=O)c1cc(Cl)ccc1Nc1ccccc1 | 51.6% |
| CCN(CC)c1cc(C)c(Cc2c(OC)ccc3ccccc23)cc1C | 82.2% |
| CC(C)/C=N/NC(N)=S | 104% |
